Screen size: about 290,000 compounds; about 3,000 (1%) were called active. Only a selection was taken, and actives are over-represented in it overall. Values without a mark were called inactive. Rule as the data show it: active = inhibition mostly above about 36% (no sharp cut-off); inactive = mostly below about 34%.

This test can be described thus: inhibition of NOD1-driven NF-kB reporter – cell-based, luminescence, uHTS, primary screen (AID 1578).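 Also: HEK-293T reporter cells stimulated with the NOD1 agonist gamma-tri-DAP.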 The note with it: NOD1-driven NF-kB luciferase reporter cells, at 4 µM, stronger effect = higher value.
In the case of `O=C(c1nc2ccc(Cl)cn2c1CN1CCC[C@H]1CO)N1CCCCCCC1`, the inhibition – broadly, the relative decrease from the control value, in per cent – is -22%.

As for `Cc1ccc(CNC(=O)CCS(=O)(=O)c2cc3c(cc2Cl)NC(=O)CO3)cc1`, the inhibition was -6.8%. On to `O=C(O)c1ccc(-c2cccc([N+](=O)[O-])c2)o1`, for which the inhibition was 9.4%. As to `COC(=O)C(C(=O)OC)C(CC(=O)c1ccc(C)cc1)c1cc(OC)c(OC)c(OC)c1` (centres undefined), the inhibition was -3.3%. Turning to `O=C(Nc1nc2ccc(S(=O)(=O)N3CCCC3)cc2s1)c1ccccn1`, the inhibition was -16.1%.

Turning to `COc1ccc(CS(=O)(=O)/C(Cl)=C(/Cl)C(=O)Nc2ccc(OC)nc2)cc1`, the inhibition is 78.4% (active). For `CC1CC(=O)C2=C(C1)Nc1ccccc1N=C2` (centres undefined), the inhibition is 11.1%.

`COc1ccc(-c2nn(CC(=O)Nc3ccc(Cl)c(Cl)c3)c(=O)c3ccccc23)cc1`: the inhibition is 15.6%. Consider `COc1ccccc1/C=C/C(C)=O`, for which the inhibition is -47.2%. Take `COC(=O)CNC(c1ccccc1)c1cc(Br)ccc1NC(=O)CCN1CCOCC1` (centres undefined): the inhibition was 35.8%. Take `CS(=O)(=O)c1ccc(Cl)c(NC(=O)Cc2c(Cl)cccc2Cl)c1`: the inhibition was 19.7%. For `CCN(CC)S(=O)(=O)c1cccc(N=Nc2sc(N)nc2C)c1`, the inhibition is 1.1%. Consider `NNC(=O)c1csc(Cc2c(Cl)sc3ccc(Cl)cc23)n1`, for which the inhibition was 11.9%. To `CCc1nnc(NC(=O)CC23CC4CC(CC(Br)(C4)C2)C3)s1` belongs -2.7%; to `CCOC(=O)c1sc(N(Cc2ccccc2)C(=O)COC(=O)c2ccc(O)cc2)nc1C`, 62.2%. Consider `COC(=O)c1c(C)n(-c2ccc(C)cc2)c2ccc(O)cc12`, for which the inhibition was 18.7%.

With `CCN(CC)C(=O)c1ccc(Nc2nnc(-c3ccc(O)cc3)c3ccccc23)cc1`, the inhibition was 72.7% (active). In the case of `O=C(NCC1CCCO1)c1ccc(S(=O)(=O)N2CCC(c3nc4ccc(Cl)cc4[nH]3)CC2)cc1` (centres undefined) it was -25.9%; in that of `Cc1ccc(-c2cn3cc(C)ccc3n2)cc1`, 92.4% (active); in that of `CN(C)CCNc1ncnc2ccccc12`, -20.6%. Regarding `Cc1ccnc(NC(=O)c2cc(-n3cnnc3)ccc2Cl)c1`, the inhibition is -27%. For the molecule `COc1cc(NC(=O)[C@H](C)NC(=O)N2CCn3c2nc2ccccc23)cc(OC)c1`, the inhibition is 5.6%. Regarding `CCCCCCCC(O)CC(CC1CCCCC1)C(=O)NN` (centres undefined), the inhibition is -15%. In the case of `O=C(COc1ccc(Cl)cc1Cl)NC(=S)N1CCCc2ccccc21` it was 28.6%.

In the case of `NC(=O)C1(N2CCCCC2)CCN(C(=S)Nc2ccc(S(N)(=O)=O)cc2)CC1`, the inhibition is -18.7%. `O=S(=O)(NN1CCOCC1)c1ccc(Cl)s1`: the inhibition is -37.6%. Regarding `COc1ccc(CCNC(=O)CCn2c(SCC#N)nc3ccccc3c2=O)cc1OC`, the inhibition was 10.3%. As for `CC(C)c1ccc(C(O)c2nc3ccccc3n2C)cc1` (centres undefined), the inhibition is 76.4% (active). With `c1ccc(-c2cc(-c3ccccc3)on2)cc1`, the inhibition is -10%.

On to `COc1cc(/C=C/C(=O)N2CCOCC2)ccc1OCc1ccccc1`, for which the inhibition was -102%. In the case of `COc1ccc2[nH]c3c4c(ccc3c2c1)C(=O)C=CC4=O` it was 51% (active). Consider `NS(=O)(=O)c1ccc(NCc2cc(Cl)ccc2OCc2ccc(F)cc2)cc1`, for which the inhibition is 27.2%.

On to `Cc1cc(Sc2nnc(/N=C/N(C)C)s2)c2ccccc2n1`, for which the inhibition is 46.4% (active). On to `COc1cccc(CC(=O)n2nc(N)c3cc4ccc(OC)cc4nc32)c1`, for which the inhibition is 3.9%.

`O=C(O)COc1ccccc1C(Nc1cccnc1)c1cc(Cl)c2cccnc2c1O` (centres undefined): the inhibition was -3.2%. In the case of `Cc1csc(=S)n1-c1ccccc1` it was 5.1%. In the case of `COc1cc(NC(=O)COc2ccc(-n3ccnc3)cc2)cc(OC)c1` it was 39.3%; in that of `CCOC(=O)c1c(CSc2ccccc2)oc2ccc(O)cc12`, 98.6% (active); in that of `CCOC(=O)N1CCN(C(=S)Nc2ccc3nc(N4CCN(CC)CC4)cc(C)c3c2)CC1`, -21%. To `Cc1ccc(C)c2sc(NC(=O)CN3C(=O)CCC3=O)nc12` belongs 14.9%; to `Cn1c(O)c(C=Nc2ccc(Br)cc2)sc1=O`, 53.6% (active). Take `COc1ccc(-n2nnnc2SCC(=O)Nc2nc3c(s2)CCCC3)cc1`: the inhibition was 43.4%. In the case of `CCOC(=O)c1cnn(-c2ccccc2)c1-n1cccc1C(=O)C(=O)Nc1ccccc1`, the inhibition was -28.7%. In the case of `Cn1nnc(NC(=O)c2ccc([N+](=O)[O-])cc2Cl)n1` it was 11.3%; in that of `O=C(CSc1nc(-c2ccncc2)nn1CC(=O)N1CCCCC1)NC1CCCC1`, -4%; in that of `Cc1nnc2sc(-c3ccc(-c4ccc(Cl)c(C(F)(F)F)c4)o3)nn12`, -9.3%. Take `Cc1cc(C)cc(NC(=O)c2ccc(CN3CCc4ccccc4C3)cc2)c1`: the inhibition was 39.1%. With `COC(=O)c1ccc(Sc2nnnn2-c2ccccc2)c([N+](=O)[O-])c1`, the inhibition is 48.6%. To `C/C(=N\N(c1ccccc1)c1ccccc1)c1ccco1` belongs -19.4%; to `CCC(C)(C)c1ccc(OCCCC[n+]2ccc(C)cc2)c(C(C)(C)CC)c1`, 43.7%. `O=C(Nc1ccc2c(c1)OCO2)Nc1ccc2c(c1)OCO2`: the inhibition was -34.2%.

In the case of `COc1ccc(C#Cc2ccc3c(=O)c4ccccc4n(C)c3c2)cc1`, the inhibition was 25.7%. Take `Cc1nc2ccccc2nc1CSc1nnc(N)s1`: the inhibition was -18%. In the case of `Cc1ccc(S(=O)(=O)N2CCOC23CCN(C(=O)c2ccc(Cl)cc2Cl)CC3)cc1` it was -26.1%; in that of `O=C(CNC(=O)c1cccc(OC(F)F)c1)OCc1cc(=O)n2cc(Br)ccc2n1`, 4.7%; in that of `CCOC(=O)/C(=C\c1ccc(Cl)cc1)c1nc2sc(C)c(C)c2c(=O)[nH]1`, 58.5%.

In the case of `S=C(N/N=C/c1ccc(Cl)cc1)N1CCOCC1`, the inhibition is 63.9% (active). Turning to `COc1cc(C(=O)NC2CC(C)(C)Cc3c2cnn3-c2ccccc2)cc(OC)c1OC` (centres undefined), the inhibition was -14.3%. For the molecule `COc1ccc(NS(=O)(=O)c2cc(NC(=O)CC(=O)c3ccc([N+](=O)[O-])cc3)ccc2C)cc1`, the inhibition is 54.7% (active).

The values are drawn from PubChem BioAssay AID1578 (Sanford-Burnham Center for Chemical Genomics, 2009).
